# The source made the active and inactive calls.
# System: not listed separately
# Experiment: budding yeast growth modifiers under rapamycin – strain BY4716, OD600, 96 h, primary screen (AID 1091); also: test concentration not given here
# Conditions: S. cerevisiae BY4716 + rapamycin, higher = more signal, called active from +8 up or from −8 down
row,Structure (SMILES),z-score
1,CON=C[C@@H](NS(=O)(=O)c1ccc(C)cc1)[C@H](C)C=CCC(=O)OC,0.719 (inactive)
2,COc1cccc([C@H]2Oc3ccc(OC)cc3C(=NO[C@H](C)c3cn([C@H](CO)Cc4ccccc4)nn3)[C@@H]2O)c1,-1.21 (inactive)
3,COc1ccc(COC(=O)NN=C2C[C@@H](O)[C@@H](O)[C@@H]3[C@@H]4C(=O)N(c5cccc(Oc6ccccc6)c5)C(=O)[C@@H]4CC[C@@H]23)cc1,0.752 (inactive)
4,CO[C@@H]1COC(=O)CC=C[C@H](C)[C@H](OC)COC(=O)[C@H](C)NC(=O)CC=C[C@H]1C,0.329 (inactive)
5,O=C1C[C@@H](O)[C@@H](O)[C@@H]2[C@@H]3C(=O)N(C[C@@H]4CCCO4)C(=O)[C@@H]3CC[C@H]12,0.672 (inactive)
6,COC(=O)[C@@H]1CC[C@@H](C)[C@H](c2ccc(Br)cc2)N1,-0.116 (inactive)
7,COC(=O)[C@@H]1CC[C@H](C)[C@@H](c2ccc(C)cc2)N1C(=O)c1ccc(C=NO[C@H](C)c2cn([C@@H]3COC[C@H]3O)nn2)cc1,0.726 (inactive)
8,Cn1c(=O)n2n(c1=O)[C@H]1[C@H](O)[C@@H]3O[C@@H]3C(=NOCc3ccccc3)[C@H]1CC2,-0.115 (inactive)
9,CCOC(=O)NN=C1C[C@@H](O)[C@@H](O)[C@@H]2[C@@H]3C(=O)N(c4cccc(Oc5ccccc5)c4)C(=O)[C@@H]3CC[C@@H]12,-0.869 (inactive)
10,COC(=O)[C@H](C)NC(=O)CCC1CC(OC(=O)NCc2cccc3ccccc23)CC2(CCCC(COC(=O)NCC(c3ccccc3)c3ccccc3)O2)O1 (some centres not stated),-0.691 (inactive)
11,Cc1ccc(S(=O)(=O)n2c3ccccc3c3nnc(C(=O)c4ccccc4)nc32)cc1,0.881 (inactive)
12,COC(=O)C=CCCc1coc(C=CCNC(=O)OC)n1,0.196 (inactive)
13,CON=C1[C@H]2CCn3c(=O)n(-c4ccccc4)c(=O)n3[C@H]2[C@H](O)[C@@H]2O[C@H]12,2.3 (inactive)
14,CC(C)=CCCC(C)=CCON=C1C[C@@H](O)[C@@H](O)[C@@H]2[C@@H]3C(=O)N(C4CCCCC4)C(=O)[C@@H]3CC[C@@H]12,-0.513 (inactive)
15,O=C1[C@H]2[C@H]3[C@H](O)[C@H](O)CC(=NOC[C@@H](O)COCc4ccco4)[C@H]3CC[C@H]2C(=O)N1C[C@@H]1CCCO1,-0.318 (inactive)
16,O=C(NN=C1C[C@@H](O)[C@@H](O)[C@@H]2[C@@H]3C(=O)N(C[C@@H]4CCCO4)C(=O)[C@@H]3CC[C@@H]12)OCc1ccccc1,-0.655 (inactive)
17,COc1ccc(C#C[C@@H]2C=C[C@H](OC(C)=O)[C@@H](COC(C)=O)O2)cc1,-0.451 (inactive)
18,CC(C)CON=C1C[C@@H](O)[C@@H](O)[C@@H]2[C@@H]3C(=O)N(c4cccc(Oc5ccccc5)c4)C(=O)[C@@H]3CC[C@@H]12,-0.827 (inactive)
19,CCOC(=O)[C@H](CC(C)C)NC(=O)CCC1CC(OC(=O)NCc2cccc3ccccc23)CC2(CCCC(COC(=O)NCc3cccc(C(F)(F)F)c3)O2)O1 (some centres not stated),0.289 (inactive)
20,C#CCCCON=C1C[C@@H](O)[C@@H](O)[C@@H]2[C@@H]3C(=O)N(Cc4ccccc4)C(=O)[C@@H]3CC[C@@H]12,-1.61 (inactive)
21,COc1ccc(O[C@H]2C=C[C@@H](c3ccccc3)O[C@@H]2CON=CC[C@@H]2C=C[C@H](OC(C)=O)[C@@H](COC(C)=O)O2)cc1,0.721 (inactive)
22,CC(C)(C)N1C(=O)[C@H]2[C@H]3[C@H](O)[C@H](O)CC(=O)[C@H]3CC[C@H]2C1=O,0.85 (inactive)
23,Cc1cc2c(nc1C)CCCCN2CC(C)ON=C[C@@H](C)[C@H](OCc1ccccc1)C(C)C (some centres not stated),0.365 (inactive)
24,C#CCCCON=C1C[C@@H](O)[C@@H](O)[C@@H]2[C@@H]3C(=O)N(CCC(=O)OCC)C(=O)[C@@H]3CC[C@H]12,-0.947 (inactive)
25,CCOC(=O)[C@H](CC(C)C)NC(=O)CCC1CC(OC(=O)NCc2cccc3ccccc23)CC2(CCCC(COC(=O)NCCOC)O2)O1 (some centres not stated),-1.09 (inactive)
26,COc1ccc(COC(=O)NN=C2C[C@@H](O)[C@@H](O)[C@@H]3[C@@H]4C(=O)N(c5ccc(F)cc5F)C(=O)[C@@H]4CC[C@H]23)cc1,-0.971 (inactive)

# Target: Torsin-1A-interacting protein 2 (Homo sapiens) (UniProt Q8NFQ8)
# Experiment: small molecules binding lysate-expressed LULL1 – cell lysate, human LULL1 lysate, 635/667 nm fluorescence, primary screen (AID 1092);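 also: probe is lysate of COS7 cells overexpressing human LULL1; score merges per-feature 667 nm fluorescence with signal-to-noise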
# Conditions: small-molecule microarray, hLULL1 lysate binding, 635 nm fluorescence; higher = more signal
# Torsin-1A-interacting protein 2 (Homo sapiens), sequence (Q8NFQ8 whole entry, looked up): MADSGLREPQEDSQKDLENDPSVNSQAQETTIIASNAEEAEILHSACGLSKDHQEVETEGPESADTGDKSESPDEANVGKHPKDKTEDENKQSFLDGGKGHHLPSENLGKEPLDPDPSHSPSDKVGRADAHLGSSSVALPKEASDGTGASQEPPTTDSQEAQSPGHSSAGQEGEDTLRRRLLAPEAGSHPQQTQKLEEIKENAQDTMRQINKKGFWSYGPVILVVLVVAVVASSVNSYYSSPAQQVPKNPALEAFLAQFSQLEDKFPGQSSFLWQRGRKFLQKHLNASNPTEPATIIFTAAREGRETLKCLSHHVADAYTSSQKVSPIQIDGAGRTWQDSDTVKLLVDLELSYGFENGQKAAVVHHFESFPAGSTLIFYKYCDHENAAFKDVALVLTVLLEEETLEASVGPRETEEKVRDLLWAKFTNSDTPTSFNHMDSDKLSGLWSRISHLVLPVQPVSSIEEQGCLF
row,Structure (SMILES),composite z-score
1,CC(C)=NO[C@H](C)c1cn([C@H](CO)Cc2ccccc2)nn1,1.09
2,CCOC(=O)[C@H](CC(C)C)NC(=O)CCC1CC(OC(=O)NCc2cccc3ccccc23)CC2(CCCC(COC(=O)NCCOc3ccccc3)O2)O1 (some centres not stated),1.13
3,O=C1C[C@@H](O)[C@@H](O)[C@@H]2[C@@H]3C(=O)N(C[C@@H]4CCCO4)C(=O)[C@@H]3CC[C@@H]12,1.17
4,CCOC(=O)[C@H](CC(C)C)NC(=O)CCC1CC(OC(=O)NCc2cccc3ccccc23)CC2(CCCC(COC(=O)NCCc3ccc(Cl)cc3)O2)O1 (some centres not stated),1.04
5,CO[C@H]1COC(=O)CC=C[C@@H](C)[C@H](NS(=O)(=O)c2ccc(C)cc2)COC(=O)CCC[C@@H]1C,-0.401
6,CO[C@H]1COC(=O)[C@H](C)NC(=O)CC=C[C@@H](C)[C@H](OC)COC(=O)[C@@H](OCc2ccccc2)C=C[C@@H]1C,-0.986
7,CCCNC(=O)OC[C@H]1O[C@H](CCON=C(C)CCN2CCCc3nc(C)c(C)cc32)C=C[C@@H]1Oc1ccc(OC)cc1,2.38
8,C#CCCCON=C1C[C@@H](O)[C@@H](O)[C@@H]2[C@@H]3C(=O)N(CC)C(=O)[C@@H]3CC[C@@H]12,0.187
9,COC(=O)[C@H](C)NC(=O)CCC1CC(OC(=O)NCc2ccc3c(c2)OCO3)CC2(CCCC(COC(=O)NCC3CCCCC3)O2)O1 (some centres not stated),2.28
10,CO[C@H]1COC(=O)CC=C[C@@H](C)[C@H](OC)COC(=O)[C@@H]2CCCN2C(=O)CC=C[C@@H]1C,-0.328
11,CON=C[C@@H](NS(=O)(=O)c1ccc(C)cc1)[C@H](C)C=CCC(=O)OC,-0.312
12,COc1cccc([C@H]2Oc3ccc(OC)cc3C(=NO[C@H](C)c3cn([C@H](CO)Cc4ccccc4)nn3)[C@@H]2O)c1,0.202
13,COc1ccc(COC(=O)NN=C2C[C@@H](O)[C@@H](O)[C@@H]3[C@@H]4C(=O)N(c5cccc(Oc6ccccc6)c5)C(=O)[C@@H]4CC[C@@H]23)cc1,0.624
14,CO[C@@H]1COC(=O)CC=C[C@H](C)[C@H](OC)COC(=O)[C@H](C)NC(=O)CC=C[C@H]1C,-0.207
15,O=C1C[C@@H](O)[C@@H](O)[C@@H]2[C@@H]3C(=O)N(C[C@@H]4CCCO4)C(=O)[C@@H]3CC[C@H]12,0.493
16,COC(=O)[C@@H]1CC[C@@H](C)[C@H](c2ccc(Br)cc2)N1,-0.188
17,COC(=O)[C@@H]1CC[C@H](C)[C@@H](c2ccc(C)cc2)N1C(=O)c1ccc(C=NO[C@H](C)c2cn([C@@H]3COC[C@H]3O)nn2)cc1,2.06
18,Cn1c(=O)n2n(c1=O)[C@H]1[C@H](O)[C@@H]3O[C@@H]3C(=NOCc3ccccc3)[C@H]1CC2,2.31

row,Structure (SMILES),composite z-score
1,CCOC(=O)NN=C1C[C@@H](O)[C@@H](O)[C@@H]2[C@@H]3C(=O)N(c4cccc(Oc5ccccc5)c4)C(=O)[C@@H]3CC[C@@H]12,1.26
2,COC(=O)[C@H](C)NC(=O)CCC1CC(OC(=O)NCc2cccc3ccccc23)CC2(CCCC(COC(=O)NCC(c3ccccc3)c3ccccc3)O2)O1 (some centres not stated),2.99
3,Cc1ccc(S(=O)(=O)n2c3ccccc3c3nnc(C(=O)c4ccccc4)nc32)cc1,-0.0929
4,COC(=O)C=CCCc1coc(C=CCNC(=O)OC)n1,0.254
5,CON=C1[C@H]2CCn3c(=O)n(-c4ccccc4)c(=O)n3[C@H]2[C@H](O)[C@@H]2O[C@H]12,0.456
6,CC(C)=CCCC(C)=CCON=C1C[C@@H](O)[C@@H](O)[C@@H]2[C@@H]3C(=O)N(C4CCCCC4)C(=O)[C@@H]3CC[C@@H]12,-0.687
7,O=C1[C@H]2[C@H]3[C@H](O)[C@H](O)CC(=NOC[C@@H](O)COCc4ccco4)[C@H]3CC[C@H]2C(=O)N1C[C@@H]1CCCO1,-0.884
8,O=C(NN=C1C[C@@H](O)[C@@H](O)[C@@H]2[C@@H]3C(=O)N(C[C@@H]4CCCO4)C(=O)[C@@H]3CC[C@@H]12)OCc1ccccc1,-0.0366
9,COc1ccc(C#C[C@@H]2C=C[C@H](OC(C)=O)[C@@H](COC(C)=O)O2)cc1,0.387
10,CC(C)CON=C1C[C@@H](O)[C@@H](O)[C@@H]2[C@@H]3C(=O)N(c4cccc(Oc5ccccc5)c4)C(=O)[C@@H]3CC[C@@H]12,1.86
11,CCOC(=O)[C@H](CC(C)C)NC(=O)CCC1CC(OC(=O)NCc2cccc3ccccc23)CC2(CCCC(COC(=O)NCc3cccc(C(F)(F)F)c3)O2)O1 (some centres not stated),0.135
12,C#CCCCON=C1C[C@@H](O)[C@@H](O)[C@@H]2[C@@H]3C(=O)N(Cc4ccccc4)C(=O)[C@@H]3CC[C@@H]12,-0.569
13,COc1ccc(O[C@H]2C=C[C@@H](c3ccccc3)O[C@@H]2CON=CC[C@@H]2C=C[C@H](OC(C)=O)[C@@H](COC(C)=O)O2)cc1,0.22
14,CC(C)(C)N1C(=O)[C@H]2[C@H]3[C@H](O)[C@H](O)CC(=O)[C@H]3CC[C@H]2C1=O,0.46
15,Cc1cc2c(nc1C)CCCCN2CC(C)ON=C[C@@H](C)[C@H](OCc1ccccc1)C(C)C (some centres not stated),-1.02
16,C#CCCCON=C1C[C@@H](O)[C@@H](O)[C@@H]2[C@@H]3C(=O)N(CCC(=O)OCC)C(=O)[C@@H]3CC[C@H]12,1.28
17,CCOC(=O)[C@H](CC(C)C)NC(=O)CCC1CC(OC(=O)NCc2cccc3ccccc23)CC2(CCCC(COC(=O)NCCOC)O2)O1 (some centres not stated),2.7
18,COc1ccc(COC(=O)NN=C2C[C@@H](O)[C@@H](O)[C@@H]3[C@@H]4C(=O)N(c5ccc(F)cc5F)C(=O)[C@@H]4CC[C@H]23)cc1,0.142
